ATXN viability: cell viability loss in ATXN counter-screen | 400,000 compounds, 0.49% hits | S2 cells (HEK-293 line with an ATXN2-luciferase reporter) viability, CellTiter-Fluor protease fluorescence, 24 h | Potency, µM (titrated, usually from 56.7 µM), hits mostly cytotoxic; note: nearly all actives have a fitted effect of over 40% in size
HepG2 tox: counter-screen for TGF-b inhibitors: cytotoxicity in HepG2 cells; HepG2 CAGA-GFP viability, ATP luminescence, 18 h; 410,000 compounds, 0.76% hits; Potency, µM (top dose mostly 46.1 µM), actives largely listed as cytotoxic
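CellTiter-Glo luminescence gave cytotoxicity after 18 hours at 37 degrees C. The cells were HepG2 CAGA-GFP in 1% FBS DMEM, stimulated with 500 pg/mL TGF-beta after compound addition. %Activity was normalised to no-cell wells (complete cell-killing) and DMSO (no toxicity), and curves were fitted and classified.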
TGFb inhibitor: TGF-b pathway inhibition; Potency, µM (top dose mostly 46.1 µM), usual class: inhibitors; 410,000 compounds, 1.2% hits; HepG2 CAGA-GFP TGF-b/SMAD3 reporter, GFP fluorescence, 18 h; TGF-beta stimulated, 500 pg/mL final; AID 588855; note: nearly all actives have a fitted effect of over 65% in size
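Using HEPG2 CAGA-GFP reporter cells at 1000 cells/well, we pinned test compounds, stimulated with recombinant TGF-beta (500 pg/mL final) and measured total well GFP after 18 h.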
ATXN2 expr inh: inhibitors of ATXN2 expression | 360,000 compounds, 0.72% hits | HEK-293 ATXN2-luciferase reporter, luminescence, 24 h | AID 1745845 | Potency, µM (top dose mostly 57 µM), hits mostly inhibitors; note: nearly all actives have a fitted effect of over 55% in size
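qHTS (up to 57 uM final) was run with 24 h compound exposure of reporter cells at 37 °C. Each well was multiplexed: SteadyGlo luminescence measured ATXN2-luciferase expression after a fluorogenic Gly-Phe-AFC viability readout (25 uM final).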
uPA surface inh: cell surface uPA generation inhibition; cell surface uPA generation assay, qHTS; 330,000 compounds, 0.31% hits; Potency, µM (top dose mostly 38.3 µM), most hits filed as inhibitors; active = well fitted inhibition curve with a large enough effect; inconclusive = small, poorly fitted or top-dose-only effect; inactive = no such curve, though single readings can be large or run the other way; tested in mouse RAW 264.7 cells; note: nearly all actives have a fitted effect of over 55% in size
Giardia kill: Giardia lamblia killing. 340,000 compounds, 0.15% hits. AID 540267. Giardia lamblia trophozoite viability. activity change, % at 7.66 µM, hits read low; in the data active = activity change below about -80%; inconclusive = between about -30% and that limit;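 note: parasites exposed to compound for two days anaerobically before the ATP read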
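Giardia lamblia trophozoites (100 cells/well) were incubated with compounds for 48 h at 37 deg C under anaerobic conditions. Viability was read as ATP content by one-step luminescence after 15-30 min at room temperature.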
Hits are given with their value; 0 = inactive; ? = inconclusive; - = not tested or not shown; ! = not active in a repeat. In the library only some 2.6% were active in any assay of this set; here they are far more common. Unless noted, calls come from the whole dose curve; as a rule, active = well fitted curve in the direction sought with a large enough effect; inconclusive = small, poorly fitted or top-dose-only effect, or another doubt; inactive = no such curve, though single readings can be large; an effect the other way counts as inactive or inconclusive.

SMILES	ATXN viability	HepG2 tox	TGFb inhibitor	ATXN2 expr inh	uPA surface inh	Giardia kill
Nc1ccc(/C=C/c2ccnc3ccccc23)c(N)c1	-	0	0	-	-	-
CCN(CC)CCNC(=O)c1cnn(-c2ncc3c(n2)-c2ccc(OC)cc2CC3)c1C	0	-	-	-	-	-
CC1CCc2nc(NC(=O)Cc3ccc(Cl)cc3)sc2C1 (stereo not given)	0	0	16µM	0	-	-
CC1CCc2c(sc3nc(C4CC4)nc(N4CCN(C(=O)c5ccco5)CC4)c23)C1 (stereo not given)	?	10µM	?	?	0	0
CC1(C)CC[C@]2(C(=O)O)CC[C@]3(C)C(=CC[C@@H]4[C@@]5(C)CC[C@H](O)C(C)(C)[C@@H]5CC[C@]43C)[C@@H]2C1	0	0	0	0	0	0
C[C@]1(O)CC(=O)C=C[C@H]1Nc1ccccc1	?	0	?	?	8.91µM	0
COc1cc(Nc2nc(SCc3ccccc3Cl)nc3ccccc23)cc(OC)c1	-	0	11.2µM	-	-	-
COc1ccc(OCc2cccc(C(=O)O)c2)cc1	0	0	0	0.32µM	0	0
CC(=O)NC1=C(C#N)CCC1	-	0	0	-	-	-
COc1cc2c(-c3ccccc3)c(C)oc2cc1/C=N/NC(N)=S	0	6.3µM	?	-	0	0
CC(C)c1nnc(NC(=O)c2nc(S(=O)(=O)Cc3ccccc3)ncc2Cl)s1	?	0	?	?	0	0
COc1cc(/C=C/c2cncc(/C=C/c3cc(OC)c(OC)c(OC)c3)c2)cc(OC)c1OC	-	0	0	-	-	-
Cc1cccc(C(=O)N2CCCC(Nc3ccc(F)c(F)c3)C2)n1 (stereo not given)	0	7.08µM	0	0	0	0
Cc1ccc(Cn2c(C(=O)O)c(CNCCc3cccs3)c3ccc(C)cc32)cc1	?	0	?	0	-	-
Cc1ccc(/C=C2\SC(=S)N(CCC(=O)N3CCOCC3)C2=O)cc1	0	0	0	0	0	0
CCOC(=O)[C@H]1O[C@@H]1C(=O)N[C@@H](CC(C)C)C(=O)NCCC(C)C	3.16µM	0	?	0	0	0
C/C=C(/C)C(=O)OC1c2c(ccc3ccc(=O)oc23)OC(C)(C)C1OC(=O)/C(C)=C\C (stereo not given)	?	0	11.2µM	?	0	0
ClC(Cl)(c1nnnn1-c1ccccc1)c1nnnn1-c1ccccc1	?	11µM	?	?	0	0
O=C(Nc1cccc(-c2ccc(N3CCCCC3)nn2)c1)C(F)(F)F	?	8.9µM	0	-	?	?
CC1(Cc2cccc(F)c2)C(=O)Nc2ccc(OC(F)(F)F)cc21 (stereo not given)	?	0	?	?	-	-
COc1cc(/C=C2\CCC/C(=C\c3ccc(O)c(OC)c3)C2=O)ccc1O	-	10µM!	?	?	0	0
Cc1cc[n+](CCC2CCCCC2)c2ccccc12	-	0	?	-	-	-
COc1ccc(C(=O)c2c(C(F)(F)F)oc3c2C(=O)c2ccccc2C3=O)cc1OC	28µM	3.5µM	4µM	?	0	0
CCOC(=O)/C=C1\CN(Cc2ccc(OC)cc2)S(=O)(=O)c2ccc(C(F)(F)F)cc21	-	0	?	-	-	-
COc1ccc(S(=O)(=O)n2nc(-c3cc(OC)c(OC)c(OC)c3)cc2N)cc1OC	0	0	0	0	0	0
SMILES	ATXN viability	HepG2 tox	TGFb inhibitor	ATXN2 expr inh	uPA surface inh	Giardia kill
COc1ccc(Cn2c(C(=O)O)c(CNCCc3cccs3)c3ccc(C)cc32)cc1	31.6µM	0	0	?	-	-
Cc1ccc(Cn2c(Cc3ccccc3)nc3ccccc32)cc1	?	15.8µM!	?	?	0	0
CN(C)C(=O)CCC(=O)NCC1Cc2cccc(-c3ccccc3C(F)(F)F)c2O1 (stereo not given)	0	-	-	-	-	-
CCOc1ccc(NC(=O)CSc2nnc(C)n2CC)cc1	0	0	?	0	0	0
CN1CCN(C(=O)CCCN2C(=O)/C(=C/c3cccc(Br)c3)SC2=S)CC1	11.2µM	0	?	?	0	0
CC(C)OC(=O)OCOP(=O)(CO[C@H](C)Cn1cnc2c(N)ncnc21)OCOC(=O)OC(C)C	0	-	-	?	-	-
CC(C)NCCCC1(C(N)=O)c2ccccc2-c2ccccc21	0	-	-	0	-	-
Cc1cc(NCc2ccccn2)n2nc(C)c(-c3ccc(Cl)cc3)c2n1	0	14µM	?	?	0	0
CCC(=O)Nc1ccc(-c2nnc(SCc3ccccc3)n2C)cc1	-	0	0	-	-	-
CCc1cccc(C)c1Nc1c(-c2ccc(SC)cc2)nc2sccn12	-	0	20µM	-	-	-
COc1ccc(NC(=O)CN2CCN(C(=O)N3CCOCC3)CC2)cc1	0	3.55µM	0	0	0	0
CCCOc1ccc(C(=O)Nc2cccc(NC(=O)c3ccc(Cl)cc3Cl)c2)cc1	?	11.2µM	?	0	-	-
CCOc1cccc(NC(=O)CSc2ncc(-c3ccccc3)[nH]2)c1	0	0	0	0	-	-
Nc1nc(Cl)cc(N2CCC(c3cc(-c4ccc(Cl)cc4)n[nH]3)CC2)n1	?	11µM	11µM	25µM	-	0

Source: PubChem
